{
  "source": "ChEMBL document CHEMBL1201862",
  "about": "“PubChem BioAssay data set” (2004)",
  "data": [
    {"biological_target": "Huntingtin (Homo sapiens) (UniProt P42858)", "sequence (P42858 whole entry)": "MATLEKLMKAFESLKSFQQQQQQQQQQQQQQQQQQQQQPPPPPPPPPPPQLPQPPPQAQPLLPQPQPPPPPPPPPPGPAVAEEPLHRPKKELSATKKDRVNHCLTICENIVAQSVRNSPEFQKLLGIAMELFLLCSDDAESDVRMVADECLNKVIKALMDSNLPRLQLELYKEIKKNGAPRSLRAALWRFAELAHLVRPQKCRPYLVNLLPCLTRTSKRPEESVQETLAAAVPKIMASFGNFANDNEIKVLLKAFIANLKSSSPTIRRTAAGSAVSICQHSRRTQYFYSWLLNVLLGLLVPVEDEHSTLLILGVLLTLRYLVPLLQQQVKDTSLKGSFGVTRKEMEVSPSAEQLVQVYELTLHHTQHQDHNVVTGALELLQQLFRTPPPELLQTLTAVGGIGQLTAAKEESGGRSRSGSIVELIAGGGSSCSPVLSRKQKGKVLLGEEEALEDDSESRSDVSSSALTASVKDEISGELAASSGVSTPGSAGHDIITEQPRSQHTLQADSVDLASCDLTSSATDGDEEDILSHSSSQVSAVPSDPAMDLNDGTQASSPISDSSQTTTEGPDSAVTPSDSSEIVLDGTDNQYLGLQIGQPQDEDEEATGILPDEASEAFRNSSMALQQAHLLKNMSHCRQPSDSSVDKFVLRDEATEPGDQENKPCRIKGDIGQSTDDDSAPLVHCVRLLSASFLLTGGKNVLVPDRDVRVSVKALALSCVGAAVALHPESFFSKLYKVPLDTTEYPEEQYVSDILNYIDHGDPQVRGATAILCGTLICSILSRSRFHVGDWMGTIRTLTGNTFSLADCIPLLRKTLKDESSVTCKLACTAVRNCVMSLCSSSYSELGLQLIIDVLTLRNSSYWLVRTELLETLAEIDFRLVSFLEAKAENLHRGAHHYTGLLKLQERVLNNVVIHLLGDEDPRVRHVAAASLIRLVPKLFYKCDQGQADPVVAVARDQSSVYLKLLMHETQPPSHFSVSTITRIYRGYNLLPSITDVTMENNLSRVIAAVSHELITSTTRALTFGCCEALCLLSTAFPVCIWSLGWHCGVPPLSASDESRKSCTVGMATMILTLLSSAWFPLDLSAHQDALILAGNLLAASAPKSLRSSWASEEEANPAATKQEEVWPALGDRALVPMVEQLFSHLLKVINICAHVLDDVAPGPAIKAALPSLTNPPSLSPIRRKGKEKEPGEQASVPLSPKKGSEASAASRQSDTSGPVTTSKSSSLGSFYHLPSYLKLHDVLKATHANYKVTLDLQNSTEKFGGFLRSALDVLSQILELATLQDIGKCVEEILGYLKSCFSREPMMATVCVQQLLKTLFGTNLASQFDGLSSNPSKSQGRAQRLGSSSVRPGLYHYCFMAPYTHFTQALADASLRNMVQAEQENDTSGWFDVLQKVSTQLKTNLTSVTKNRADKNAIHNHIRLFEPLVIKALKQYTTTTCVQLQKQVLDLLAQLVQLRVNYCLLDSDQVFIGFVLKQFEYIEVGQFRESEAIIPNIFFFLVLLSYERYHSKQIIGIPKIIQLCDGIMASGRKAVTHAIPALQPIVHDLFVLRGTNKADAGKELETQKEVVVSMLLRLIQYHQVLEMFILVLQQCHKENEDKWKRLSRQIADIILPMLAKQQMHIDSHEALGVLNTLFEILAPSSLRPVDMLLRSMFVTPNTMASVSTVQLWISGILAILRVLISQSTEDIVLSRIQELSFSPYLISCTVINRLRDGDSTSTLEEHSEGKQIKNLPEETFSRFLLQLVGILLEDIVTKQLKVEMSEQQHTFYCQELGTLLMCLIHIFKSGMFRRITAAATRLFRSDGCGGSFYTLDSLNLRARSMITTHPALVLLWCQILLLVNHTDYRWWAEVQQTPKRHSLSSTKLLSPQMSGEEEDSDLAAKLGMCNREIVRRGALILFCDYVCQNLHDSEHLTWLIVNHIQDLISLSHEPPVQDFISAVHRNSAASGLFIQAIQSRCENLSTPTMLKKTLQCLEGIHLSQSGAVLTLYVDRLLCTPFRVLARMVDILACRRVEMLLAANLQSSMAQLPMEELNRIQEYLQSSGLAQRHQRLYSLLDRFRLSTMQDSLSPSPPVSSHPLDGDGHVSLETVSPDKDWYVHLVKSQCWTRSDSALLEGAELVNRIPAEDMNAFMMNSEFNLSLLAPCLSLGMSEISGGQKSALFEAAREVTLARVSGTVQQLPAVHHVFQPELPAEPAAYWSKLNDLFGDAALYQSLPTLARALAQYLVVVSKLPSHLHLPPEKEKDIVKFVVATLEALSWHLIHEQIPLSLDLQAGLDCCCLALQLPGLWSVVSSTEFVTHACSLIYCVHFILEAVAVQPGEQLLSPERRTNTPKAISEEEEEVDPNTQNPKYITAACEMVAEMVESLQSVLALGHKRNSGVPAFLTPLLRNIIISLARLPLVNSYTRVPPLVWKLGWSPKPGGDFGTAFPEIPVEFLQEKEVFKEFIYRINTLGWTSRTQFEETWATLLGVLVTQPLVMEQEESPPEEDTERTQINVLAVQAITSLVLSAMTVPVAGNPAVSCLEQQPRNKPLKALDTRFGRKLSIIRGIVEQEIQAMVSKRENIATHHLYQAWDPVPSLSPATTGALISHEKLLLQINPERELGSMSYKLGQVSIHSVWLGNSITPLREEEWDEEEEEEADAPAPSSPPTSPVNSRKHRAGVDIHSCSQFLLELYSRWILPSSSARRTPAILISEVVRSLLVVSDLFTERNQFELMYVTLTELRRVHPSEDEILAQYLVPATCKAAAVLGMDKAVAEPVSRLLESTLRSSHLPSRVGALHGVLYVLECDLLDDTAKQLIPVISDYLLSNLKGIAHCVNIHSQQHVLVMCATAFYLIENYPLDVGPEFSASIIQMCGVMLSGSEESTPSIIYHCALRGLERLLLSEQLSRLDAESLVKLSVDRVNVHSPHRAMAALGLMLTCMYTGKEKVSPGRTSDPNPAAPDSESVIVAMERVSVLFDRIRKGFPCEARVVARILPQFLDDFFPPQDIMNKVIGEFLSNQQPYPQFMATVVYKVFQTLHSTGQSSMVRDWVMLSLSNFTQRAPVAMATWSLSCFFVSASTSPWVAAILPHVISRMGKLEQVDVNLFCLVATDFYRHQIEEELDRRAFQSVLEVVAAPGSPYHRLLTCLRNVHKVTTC", "experiment": "Quantitative High-Throughput Multiplex Assay to Identify Dual Action Probes in a Cell Model of Huntington: Summary. [Related pubchem assays (depositor defined):AID1471, AID1688, AID2669, AID2672, AID2673, AID2713]; call rule not given here", "type": "functional", "values": [
      {"smiles": "Cc1ccc(-c2csc3ncnc(Sc4nnnn4C)c23)cc1", "Potency": "15.8 µM (active)"},
      {"smiles": "Cn1nnnc1Sc1ncnc2scc(-c3ccccc3)c12", "Potency": "8.68 µM"},
      {"smiles": "COc1cccc(-c2csc3ncnc(Sc4nnnn4C)c23)c1", "Potency": "7.94 µM (active)"},
      {"smiles": "Cn1nnnc1Sc1ncnc2scc(-c3ccc(Cl)cc3)c12", "Potency": "15.8 µM (active)"},
      {"smiles": "COc1ccccc1-c1csc2ncnc(Sc3nnnn3C)c12", "Potency": "79.4 µM (active)"},
      {"smiles": "Cc1ccccc1-c1csc2ncnc(Sc3nnnn3C)c12", "Potency": "63.1 µM (active)"},
      {"smiles": "Cn1nnnc1Sc1ncnc2scc(-c3ccccc3C(F)(F)F)c12", "Potency": "25.1 µM (active)"},
      {"smiles": "Cn1nnnc1Sc1ncnc2scc(-c3ccccc3F)c12", "Potency": "12.6 µM (active)"},
      {"smiles": "Cc1cccc(-c2csc3ncnc(Sc4nnnn4C)c23)c1", "Potency": "15.8 µM (active)"},
      {"smiles": "COc1ccc(-c2csc3ncnc(Sc4nnnn4C)c23)cc1", "Potency": "12.6 µM (active)"},
      {"smiles": "Cn1nnnc1Sc1ncnc2scc(-c3cccc(F)c3)c12", "Potency": "7.94 µM (active)"}
    ]}
  ]
}
